According to the supplement of paper PMC11001985:

These targets were tested with C#CCNC(=O)CCSSCCC(=O)NCCc1ccc(C=O)c(C=O)c1 (assay: lysine labeling ratio R10:1 (500 µM / 50 µM probe), SILAC-ABPP in living cells; higher = lower intrinsic lysine reactivity toward the probe, active = 2 or less). Details: HeLa; probe concentrations 500 vs 50 µM.
Experimental: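 Living HeLa cells (SILAC light/heavy) in PBS at room temperature were labeled with 50 µM versus 500 µM of the lysine-reactive, reductant-cleavable probe OPA-S-S-alkyne (SILAC labeling time not stated). Probe-modified peptides were CuAAC-biotinylated, captured on neutravidin and eluted with DTT/IAA, then quantified by LC-MS/MS. R = median peptide ratio per lysine (500/50 µM), combined over 3 forward and 3 reverse SILAC replicates. Ratios are capped at 20; R < 2 = hyper-reactive.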

Sequence of UniProt O75955 (O75955 whole entry): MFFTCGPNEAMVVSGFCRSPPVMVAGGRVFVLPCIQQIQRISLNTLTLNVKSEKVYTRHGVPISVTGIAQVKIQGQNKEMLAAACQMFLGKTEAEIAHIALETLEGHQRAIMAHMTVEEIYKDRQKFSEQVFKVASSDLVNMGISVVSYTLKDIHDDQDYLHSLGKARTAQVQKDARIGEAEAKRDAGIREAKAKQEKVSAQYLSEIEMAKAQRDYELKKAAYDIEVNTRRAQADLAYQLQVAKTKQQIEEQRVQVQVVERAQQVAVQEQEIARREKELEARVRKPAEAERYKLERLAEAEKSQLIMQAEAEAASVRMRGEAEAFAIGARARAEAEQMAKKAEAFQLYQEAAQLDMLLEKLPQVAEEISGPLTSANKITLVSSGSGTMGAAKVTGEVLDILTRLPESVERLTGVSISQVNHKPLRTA
Sequence of UniProt P11047 (P11047 whole entry): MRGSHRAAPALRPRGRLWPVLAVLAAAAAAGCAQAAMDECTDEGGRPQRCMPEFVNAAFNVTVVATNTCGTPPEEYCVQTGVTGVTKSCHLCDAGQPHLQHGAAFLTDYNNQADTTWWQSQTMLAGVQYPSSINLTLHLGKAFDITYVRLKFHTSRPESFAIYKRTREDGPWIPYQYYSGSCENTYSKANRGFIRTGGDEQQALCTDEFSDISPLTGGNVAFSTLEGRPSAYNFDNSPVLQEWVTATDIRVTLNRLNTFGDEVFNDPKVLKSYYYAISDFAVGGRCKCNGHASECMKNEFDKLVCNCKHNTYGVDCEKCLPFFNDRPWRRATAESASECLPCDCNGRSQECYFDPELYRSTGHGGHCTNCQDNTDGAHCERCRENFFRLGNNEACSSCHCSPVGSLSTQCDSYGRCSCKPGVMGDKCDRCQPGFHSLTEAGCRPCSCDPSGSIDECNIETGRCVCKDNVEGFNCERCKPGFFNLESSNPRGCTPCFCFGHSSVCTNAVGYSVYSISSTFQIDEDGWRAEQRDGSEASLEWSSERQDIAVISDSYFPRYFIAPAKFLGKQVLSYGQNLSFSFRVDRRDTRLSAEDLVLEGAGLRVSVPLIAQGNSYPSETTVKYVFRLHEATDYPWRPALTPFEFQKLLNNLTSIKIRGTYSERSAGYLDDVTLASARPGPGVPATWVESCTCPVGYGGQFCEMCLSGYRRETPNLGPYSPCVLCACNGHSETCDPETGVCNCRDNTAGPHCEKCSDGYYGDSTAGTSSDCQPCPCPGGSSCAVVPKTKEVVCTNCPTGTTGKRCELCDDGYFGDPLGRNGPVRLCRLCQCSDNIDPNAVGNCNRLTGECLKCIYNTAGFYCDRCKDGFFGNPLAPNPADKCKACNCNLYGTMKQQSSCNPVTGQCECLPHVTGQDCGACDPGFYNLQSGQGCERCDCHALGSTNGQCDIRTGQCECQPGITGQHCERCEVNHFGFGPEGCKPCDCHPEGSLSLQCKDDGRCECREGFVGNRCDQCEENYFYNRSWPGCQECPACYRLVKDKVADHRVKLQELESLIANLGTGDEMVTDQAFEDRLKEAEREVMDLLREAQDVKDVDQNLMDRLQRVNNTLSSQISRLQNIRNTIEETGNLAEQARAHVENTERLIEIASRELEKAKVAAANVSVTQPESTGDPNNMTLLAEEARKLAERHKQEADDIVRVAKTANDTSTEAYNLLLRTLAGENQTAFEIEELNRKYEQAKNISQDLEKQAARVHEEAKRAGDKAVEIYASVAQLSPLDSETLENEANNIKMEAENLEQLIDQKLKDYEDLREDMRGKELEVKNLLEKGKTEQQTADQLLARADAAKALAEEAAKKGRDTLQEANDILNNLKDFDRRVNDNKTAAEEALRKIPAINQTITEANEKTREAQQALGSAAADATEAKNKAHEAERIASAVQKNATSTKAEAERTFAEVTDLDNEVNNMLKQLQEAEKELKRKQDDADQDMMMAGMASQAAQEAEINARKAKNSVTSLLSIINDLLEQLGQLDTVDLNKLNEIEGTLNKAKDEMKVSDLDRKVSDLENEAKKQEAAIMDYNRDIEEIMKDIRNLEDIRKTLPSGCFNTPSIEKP
Sequence of UniProt Q9HB71 (Q9HB71 whole entry): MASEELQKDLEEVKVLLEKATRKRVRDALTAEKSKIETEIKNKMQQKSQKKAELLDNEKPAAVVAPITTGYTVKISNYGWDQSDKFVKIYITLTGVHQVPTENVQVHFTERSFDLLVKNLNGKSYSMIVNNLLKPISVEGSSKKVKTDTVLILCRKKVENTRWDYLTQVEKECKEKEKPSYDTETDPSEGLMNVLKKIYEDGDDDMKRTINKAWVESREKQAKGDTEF
Sequence of UniProt Q9Y490 (Q9Y490 whole entry): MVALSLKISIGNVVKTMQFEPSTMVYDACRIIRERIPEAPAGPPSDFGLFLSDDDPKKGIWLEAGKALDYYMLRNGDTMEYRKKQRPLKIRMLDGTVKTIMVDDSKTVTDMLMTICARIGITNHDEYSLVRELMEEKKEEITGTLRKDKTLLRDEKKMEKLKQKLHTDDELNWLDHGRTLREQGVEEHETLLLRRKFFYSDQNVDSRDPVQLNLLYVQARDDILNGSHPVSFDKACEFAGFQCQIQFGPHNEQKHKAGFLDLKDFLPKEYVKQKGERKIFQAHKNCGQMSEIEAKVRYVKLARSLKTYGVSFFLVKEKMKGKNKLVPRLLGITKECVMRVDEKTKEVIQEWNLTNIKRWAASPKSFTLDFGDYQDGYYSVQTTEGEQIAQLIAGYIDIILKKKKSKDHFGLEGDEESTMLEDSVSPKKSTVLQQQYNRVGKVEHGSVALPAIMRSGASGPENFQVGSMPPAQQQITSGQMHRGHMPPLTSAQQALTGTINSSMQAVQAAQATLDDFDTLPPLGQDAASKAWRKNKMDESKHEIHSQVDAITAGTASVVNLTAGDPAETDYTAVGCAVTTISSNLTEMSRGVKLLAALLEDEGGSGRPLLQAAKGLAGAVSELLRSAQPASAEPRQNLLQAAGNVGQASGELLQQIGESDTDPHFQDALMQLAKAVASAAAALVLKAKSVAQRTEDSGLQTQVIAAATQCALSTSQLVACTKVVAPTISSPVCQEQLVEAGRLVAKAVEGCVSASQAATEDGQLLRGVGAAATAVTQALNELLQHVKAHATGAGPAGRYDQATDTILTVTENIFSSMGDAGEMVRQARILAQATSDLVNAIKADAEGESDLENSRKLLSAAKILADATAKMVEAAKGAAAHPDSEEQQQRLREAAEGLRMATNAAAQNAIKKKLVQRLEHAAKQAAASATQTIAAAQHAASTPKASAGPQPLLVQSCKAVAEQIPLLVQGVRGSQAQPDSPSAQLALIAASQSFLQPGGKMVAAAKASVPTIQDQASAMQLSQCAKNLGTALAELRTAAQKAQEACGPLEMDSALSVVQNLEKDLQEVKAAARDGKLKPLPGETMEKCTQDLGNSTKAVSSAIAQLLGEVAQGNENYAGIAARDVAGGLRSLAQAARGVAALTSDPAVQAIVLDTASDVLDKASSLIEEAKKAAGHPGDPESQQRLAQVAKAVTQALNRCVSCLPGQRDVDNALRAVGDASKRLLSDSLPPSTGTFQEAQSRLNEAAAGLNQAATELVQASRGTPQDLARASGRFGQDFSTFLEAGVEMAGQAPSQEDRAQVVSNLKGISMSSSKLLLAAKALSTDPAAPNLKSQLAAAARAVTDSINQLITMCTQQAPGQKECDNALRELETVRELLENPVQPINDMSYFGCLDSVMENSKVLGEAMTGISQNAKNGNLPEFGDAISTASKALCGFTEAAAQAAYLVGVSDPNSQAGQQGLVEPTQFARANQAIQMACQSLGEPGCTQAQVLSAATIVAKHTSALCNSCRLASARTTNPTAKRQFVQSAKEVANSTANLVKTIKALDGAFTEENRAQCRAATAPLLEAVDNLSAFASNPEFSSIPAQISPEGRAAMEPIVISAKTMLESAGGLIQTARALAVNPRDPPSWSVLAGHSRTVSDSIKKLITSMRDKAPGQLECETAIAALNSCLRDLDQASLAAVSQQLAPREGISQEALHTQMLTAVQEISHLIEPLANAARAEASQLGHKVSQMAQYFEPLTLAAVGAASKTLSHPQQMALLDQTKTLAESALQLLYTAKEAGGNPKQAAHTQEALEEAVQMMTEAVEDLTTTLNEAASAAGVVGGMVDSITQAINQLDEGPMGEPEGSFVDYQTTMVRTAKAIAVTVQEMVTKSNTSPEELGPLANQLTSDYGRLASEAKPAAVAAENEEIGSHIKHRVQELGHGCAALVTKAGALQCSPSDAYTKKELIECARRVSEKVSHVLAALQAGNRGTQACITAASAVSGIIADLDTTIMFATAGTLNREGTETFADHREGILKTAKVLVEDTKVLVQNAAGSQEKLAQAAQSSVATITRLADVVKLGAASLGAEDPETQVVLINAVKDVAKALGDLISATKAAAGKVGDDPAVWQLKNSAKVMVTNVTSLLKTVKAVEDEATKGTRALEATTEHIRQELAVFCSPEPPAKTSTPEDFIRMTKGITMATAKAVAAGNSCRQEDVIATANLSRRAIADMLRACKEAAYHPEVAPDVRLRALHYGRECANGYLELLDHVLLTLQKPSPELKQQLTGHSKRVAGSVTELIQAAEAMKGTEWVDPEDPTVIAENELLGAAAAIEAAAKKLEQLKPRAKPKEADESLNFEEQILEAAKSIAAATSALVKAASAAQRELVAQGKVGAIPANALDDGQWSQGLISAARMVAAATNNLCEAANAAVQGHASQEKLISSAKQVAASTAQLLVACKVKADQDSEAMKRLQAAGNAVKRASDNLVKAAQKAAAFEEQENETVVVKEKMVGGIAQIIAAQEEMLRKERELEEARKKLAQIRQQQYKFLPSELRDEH
Sequence of UniProt P52565 (P52565 whole entry): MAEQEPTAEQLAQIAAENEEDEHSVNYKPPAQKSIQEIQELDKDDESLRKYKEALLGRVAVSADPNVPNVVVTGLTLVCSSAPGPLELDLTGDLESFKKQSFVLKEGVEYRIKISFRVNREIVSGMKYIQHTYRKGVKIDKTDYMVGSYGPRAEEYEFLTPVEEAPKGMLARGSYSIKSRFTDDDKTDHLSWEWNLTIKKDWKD

| Target | lysine labeling ratio R10:1 |
| --- | --- |
| LAMC1 (lysine site: K1093) (UniProt P11047) | 2.13 (inactive) |
| CD97 (lysine site: K483) (UniProt P48960) | 5.15 (inactive) |
| TLN1 (lysine site: K1190) (UniProt Q9Y490) | 14.3 (inactive) |
| CD55 (lysine site: K110) (UniProt P08174) | 2.89 (inactive) |
| CAPZB (lysine site: K223) (UniProt P47756) | 2.76 (inactive) |
| PDCD6IP (lysine site: K48) (UniProt Q8WUM4) | 2.93 (inactive) |
| UniProt Q9NY47 (lysine site: K270) | 2.85 (inactive) |
| COPA (lysine site: K1134) (UniProt P53621) | 2.48 (inactive) |
| CACYBP (lysine site: K19) (UniProt Q9HB71) | 7.06 (inactive) |
| UniProt O95980 (lysine site: K230) | 1.91 (active) |
| GAPDH (lysine site: K227) (UniProt P04406) | 1.76 (active) |
| FLOT1 (lysine site: K220) (UniProt O75955) | 2.84 (inactive) |
| UniProt Q8WXI7 (lysine site: K14239) | 4.55 (inactive) |
| MYH9 (lysine site: K860) (UniProt P35579) | 2.67 (inactive) |
| CACNA2D1 (lysine site: K232) (UniProt P54289) | 3.57 (inactive) |
| UniProt O60245 (lysine site: K713) | 2.99 (inactive) |
| ERLIN2 (lysine site: K205) (UniProt O94905) | 3.71 (inactive) |
| UniProt P83881 (lysine site: K38) | 1.61 (active) |
| FLOT1 (lysine site: K184) (UniProt O75955) | 1.83 (active) |
| LAMC1 (lysine site: K1425) (UniProt P11047) | 2.54 (inactive) |

| Target | lysine labeling ratio R10:1 |
| --- | --- |
| UniProt P61513 (lysine site: K13) | 1.64 (active) |
| UniProt P62829 (lysine site: K13) | 5.2 (inactive) |
| MSN (lysine site: K501) (UniProt P26038) | 5.08 (inactive) |
| UGT8 (lysine site: K195) (UniProt Q16880) | 1.49 (active) |
| HEG1 (lysine site: K1073) (UniProt Q9ULI3) | 3.38 (inactive) |
| CCT4 (lysine site: K29) (UniProt P50991) | 1.71 (active) |
| MCAM (lysine site: K236) (UniProt P43121) | 6.1 (inactive) |
| UniProt Q6PIU2 (lysine site: K359) | 1.48 (active) |
| EPRS (lysine site: K328) (UniProt P07814) | 1.73 (active) |
| CCT2 (lysine site: K250) (UniProt P78371) | 1.5 (active) |
| ADGRG2 (lysine site: K592) (UniProt Q8IZP9) | 2.37 (inactive) |
| STMN1 (lysine site: K126) (UniProt P16949) | 2.8 (inactive) |
| ITGA3 (lysine site: K895) (UniProt P26006) | 2.18 (inactive) |
| LRP6 (lysine site: K1053) (UniProt O75581) | 2.76 (inactive) |
| FGB (lysine site: K422) (UniProt P02675) | 2.18 (inactive) |
| CSE1L (lysine site: K158) (UniProt P55060) | 3.34 (inactive) |
| ARHGDIA (lysine site: K52) (UniProt P52565) | 1.66 (active) |
| LMO7 (lysine site: K794) (UniProt Q8WWI1) | 2.02 (inactive) |
| CHCHD3 (lysine site: K63) (UniProt Q9NX63) | 1.33 (active) |
| UniProt P05787 (lysine site: K483) | 2.46 (inactive) |
